This passage reports growth results from PubChem BioAssay (NCI).

Among the test systems are SK-MEL-2 melanoma; EKVX NSCLC; SN12C renal; UO-31 renal; TK-10 renal; ACHN renal; CAKI-1 renal; A498 renal; CCRF-CEM leukemia; MOLT-4 leukemia.
Common to all, as to experiment: NCI-60 one-dose screen, 48 h (100 = growth as untreated, 0 = no growth, -100 = all killed)
Common to all, as to conditions: 10 µM unless noted

Structures are written as SMILES. Compounds without any hit were thinned out: in the full panel of roughly 83,000, 20% have a hit.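 Plates (96-well) were seeded with cells, treated with compound at one concentration, and incubated for 48 hours before percent growth was determined.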 Values without a mark were called inactive. Activity calls are given as the source filed them. Rule for the calls: active = growth percent below 10; inactive = the rest.

Consider `CCOC(=O)c1ccc(NC(=S)NC(=O)c2cccc(NC(=O)c3ccc(C)cc3)c2)cc1`, for which the growth in the experiment with SK-MEL-2 melanoma was 88.9%; in the experiment with EKVX NSCLC, 74.7%; in the experiment with SN12C renal, 31%; in the experiment on UO-31 renal, 63.9%; in the experiment with TK-10 renal it was 89.2%; with ACHN renal, 75.5%. Moreover, the growth with CAKI-1 renal is 76.8%; in the experiment with A498 renal it was 105%; in the experiment on CCRF-CEM leukemia it was 78.3%; in the experiment with MOLT-4 leukemia it was 70.4%.
Turning to `Cn1cc(-c2cc(N)n3nc(-c4c[nH]c5ccccc45)cc3n2)c2ccccc21`, the growth in the experiment on SK-MEL-2 melanoma is -88.2% (active); in the experiment on EKVX NSCLC it was -96.1% (active); in the experiment on SN12C renal, -85.5% (active); in the experiment on UO-31 renal, -83.5% (active); with TK-10 renal, -93.4% (active); in the experiment with ACHN renal it was -100% (active). Moreover, the growth is -100% (active) in the experiment on CAKI-1 renal, -90.4% (active) with A498 renal, -20.6% (active) with CCRF-CEM leukemia and 9.25% (active) with MOLT-4 leukemia.
Regarding `CNc1nc2ccccc2n2c(-c3ccc(O)c(O)c3)cnc12`, the growth was 3.66% (active) in the experiment with SK-MEL-2 melanoma; 16.3% with EKVX NSCLC; 4.03% (active) with SN12C renal; 1.12% (active) with UO-31 renal; 62.8% with TK-10 renal; 6.64% (active) with ACHN renal. Besides, the growth with CAKI-1 renal is 3.52% (active); in the experiment on A498 renal, 92.4%; with CCRF-CEM leukemia, 14.9%; in the experiment on MOLT-4 leukemia, 11%.
Turning to `COc1c(B(O)O)cc(F)cc1-c1nc2c(F)cc3[nH]ncc3c2c2c1CCCC2`, the growth in the experiment with SK-MEL-2 melanoma was 46.8%; in the experiment on EKVX NSCLC, 13.5%; in the experiment with SN12C renal it was 17.2%; in the experiment on UO-31 renal it was 3.57% (active); in the experiment on TK-10 renal it was 21.3%; in the experiment with ACHN renal, 4.28% (active). Also, the growth in the experiment with CAKI-1 renal was 0.122% (active); in the experiment with A498 renal, -30.7% (active); in the experiment on CCRF-CEM leukemia it was -3.23% (active); in the experiment with MOLT-4 leukemia it was 17%.
Consider `O=C(N/N=C/c1ccc(Cl)o1)c1[nH]c2ccc(Br)cc2c1-c1ccccc1`, for which the growth in the experiment with SK-MEL-2 melanoma was 12.3%; in the experiment on EKVX NSCLC it was 12%; in the experiment on SN12C renal, -60.9% (active); with UO-31 renal, -34.5% (active); in the experiment on TK-10 renal, -11.7% (active); in the experiment with ACHN renal, -46% (active). For the same compound, the growth is -0.252% (active) in the experiment with CAKI-1 renal, -25.6% (active) in the experiment on A498 renal, -2.11% (active) in the experiment on CCRF-CEM leukemia and 3.03% (active) in the experiment with MOLT-4 leukemia.
As for `Cc1cn(-c2cc(NC(=O)c3ccc(C)c(-n4cc(-c5cnc6cccnn56)nn4)c3)cc(C(F)(F)F)c2)cn1`, the growth was 64.9% with SK-MEL-2 melanoma; 98.9% with EKVX NSCLC; 85.9% in the experiment on SN12C renal; 58.2% in the experiment with UO-31 renal; 111% in the experiment on TK-10 renal; 85.7% in the experiment with ACHN renal. Moreover, the growth with CAKI-1 renal was 94.7%; in the experiment on A498 renal, 185%; in the experiment with CCRF-CEM leukemia, 54.6%; with MOLT-4 leukemia, 38.9%.
Turning to `O=c1ccc(Cn2c(C(F)(F)F)cc3c(Cl)ncnc32)c[nH]1`, the growth in the experiment on SK-MEL-2 melanoma was -86.2% (active); in the experiment with EKVX NSCLC, 95.4%; in the experiment with SN12C renal it was 47.9%; with UO-31 renal, -88.4% (active); with TK-10 renal it was 111%; with ACHN renal, -54.5% (active). The growth in the experiment with CAKI-1 renal is 78.1%; with A498 renal, 136%; with CCRF-CEM leukemia, 11.8%; with MOLT-4 leukemia it was -26.6% (active).
`Nc1nc(-c2ccccc2)c(N=Nc2ccc(Cl)cc2Cl)s1`: the growth was -61.1% (active) in the experiment with SK-MEL-2 melanoma; -30.5% (active) in the experiment on EKVX NSCLC; -95% (active) in the experiment on SN12C renal; -20% (active) in the experiment with UO-31 renal; -13.9% (active) with TK-10 renal; -31.2% (active) with ACHN renal. In addition, the growth in the experiment on CAKI-1 renal is -34.3% (active); with A498 renal it was -16.8% (active); in the experiment with CCRF-CEM leukemia, -0.55% (active); with MOLT-4 leukemia, -24.6% (active).
On to `N/C(=N\c1nc2ccc([N+](=O)[O-])cc2s1)NC(=O)Nc1ccccc1Cl`, for which the growth with SK-MEL-2 melanoma was 88.1%; in the experiment with EKVX NSCLC, 58.4%; in the experiment on SN12C renal it was 25.5%; in the experiment on UO-31 renal it was -32.1% (active); in the experiment on TK-10 renal, 17.8%; with ACHN renal it was -41.4% (active). Further, the growth with CAKI-1 renal is 43.1%; with A498 renal, -5.78% (active); with CCRF-CEM leukemia, 74.9%; in the experiment on MOLT-4 leukemia, 83.5%.
Consider `COc1ccc2c(c1)C(Sc1ccc(Cl)cc1)c1c(nc(N)c(C#N)c1N)O2` (stereo not given), for which the growth in the experiment with SK-MEL-2 melanoma was 79.5%; in the experiment with EKVX NSCLC it was 43.8%; in the experiment on SN12C renal it was 55.7%; in the experiment on UO-31 renal, 26.5%; with TK-10 renal, 99.1%; with ACHN renal it was 60.1%. Moreover, the growth with CAKI-1 renal was 51.9%; in the experiment on A498 renal, 84.4%; with CCRF-CEM leukemia, -10.6% (active); in the experiment on MOLT-4 leukemia it was -1.37% (active).
For `CCOc1ccc2[nH]c(=O)c(C(c3nnnn3CC3CCCO3)N3CCN(Cc4ccccc4)CC3)cc2c1` (stereo not given), the growth was 102% in the experiment on SK-MEL-2 melanoma; 86.9% with EKVX NSCLC; 88.2% with SN12C renal; 99.9% with UO-31 renal; 114% with TK-10 renal; 61.2% with ACHN renal. Besides, the growth in the experiment on CAKI-1 renal is 76.3%; in the experiment on A498 renal, 76%; with CCRF-CEM leukemia, 93.7%; in the experiment on MOLT-4 leukemia it was 101%.
With `Cc1cccc(C)c1Nc1nnc(-c2c[nH]c3ccccc23)o1`, the growth in the experiment with SK-MEL-2 melanoma is 99.5%; with EKVX NSCLC it was 74.6%; with SN12C renal, 87.8%; with UO-31 renal, 65.3%; with TK-10 renal, 148%; in the experiment with ACHN renal, 93.9%. The growth was 82.7% with CAKI-1 renal, 134% with A498 renal, 106% with CCRF-CEM leukemia and 91.1% in the experiment with MOLT-4 leukemia.
With `CN1C(=O)/C(=C/c2ccco2)S/C1=N/c1nccs1`, the growth was 108% with SK-MEL-2 melanoma; 91.8% with EKVX NSCLC; 100% in the experiment on SN12C renal; 80.9% with UO-31 renal; 130% in the experiment with TK-10 renal; 100% in the experiment on ACHN renal. The growth in the experiment with CAKI-1 renal is 91.7%; in the experiment on A498 renal, 107%; in the experiment with CCRF-CEM leukemia, 96.8%; with MOLT-4 leukemia, 107%.
Regarding `Cc1cc(C)c2[nH]c(=O)c(C(c3nnnn3Cc3ccc4c(c3)OCO4)N3CCN(C)CC3)cc2c1` (stereo not given), the growth was 105% in the experiment with SK-MEL-2 melanoma; 106% in the experiment on EKVX NSCLC; 108% with SN12C renal; 103% in the experiment with UO-31 renal; 115% in the experiment with TK-10 renal; 106% in the experiment with ACHN renal. The growth in the experiment with CAKI-1 renal is 97.7%; with A498 renal, 102%; in the experiment on CCRF-CEM leukemia, 119%; in the experiment with MOLT-4 leukemia, 82.3%.
